The values below come from the supplement of paper PMC4709259.

Counter-ions that a name gives are not always drawn. ± gives the standard deviation.

The test system of the assay is Jurkat. Put plainly: cell count relative to DMSO control (fraction of control); higher = more cells (less growth inhibition). To be noted: 48 h.
As for `CC(C)(C)NC(=O)[C@@H]1CN(Cc2cccnc2)CCN1C[C@@H](O)C[C@@H](Cc1ccccc1)C(=O)N[C@H]1c2ccccc2C[C@H]1O` [Indinavir] (concentration: 25 µM), the cell count amounted to 0.539 ± 0.068.
`CCOC(=O)C1=C(COCCN)NC(C)=C(C(=O)OC)C1c1ccccc1Cl` (stereo unspecified) [Amlodipine] (concentration: 25 µM): the cell count amounted to 0.268 ± 0.055.
`COC(=O)CCc1ccc(OCC(O)CNC(C)C)cc1` (stereo unspecified) [Esmolol] (concentration: 25 µM) registered a cell count of 1.08 ± 0.12.
For `CNCC[C@@H](Oc1ccccc1C)c1ccccc1` [Atomoxetine·HCl] (concentration: 25 µM) the value was 0.81 ± 0.12; for `Cn1nnc2c(C(N)=O)ncn2c1=O` [Temozolomide] (concentration: 25 µM), 0.543 ± 0.12.
On to `Cn1c(=O)c2[nH]cnc2n(C)c1=O` [Aminophylline] (concentration: 25 µM), for which the cell count came to 0.984 ± 0.066.
Consider `C[C@H]1C[C@H]2[C@@H]3CCC4=CC(=O)C=C[C@]4(C)[C@@]3(F)[C@@H](O)C[C@]2(C)[C@@]1(O)C(=O)CO` [Betamethasone] (concentration: 25 µM), for which the cell count amounted to 0.764 ± 0.084.
`CC(C)n1c(/C=C/[C@H](O)C[C@H](O)CC(=O)O)c(-c2ccc(F)cc2)c2ccccc21` [Fluvastatin·Na] (concentration: 25 µM) gave a cell count of 0.492 ± 0.12.
As to `Nc1ccc(S(=O)(=O)c2ccc(N)cc2)cc1` [Dapsone] (concentration: 25 µM), the cell count was 0.976 ± 0.1.
Molecule `COC(=O)C1=C(C)NC(C)=C(C(=O)OCCN(C)Cc2ccccc2)C1c1cccc([N+](=O)[O-])c1` (stereo unspecified) [Nicardipine·HCl] (concentration: 25 µM) showed a cell count of 0.568 ± 0.034.
In the case of `CC(C)c1c(C(=O)Nc2ccccc2)c(-c2ccccc2)c(-c2ccc(F)cc2)n1CC[C@@H](O)C[C@@H](O)CC(=O)O` [Atorvastatin Calcium] (concentration: 25 µM) it was 0.552 ± 0.07; in that of `CN(C)CCOC(c1ccc(Cl)cc1)c1ccccn1` (stereo unspecified) [Carbinoxamine Maleate] (concentration: 25 µM), 0.735 ± 0.064.
For `NCCCC[C@H](N[C@@H](CCc1ccccc1)C(=O)O)C(=O)N1CCC[C@H]1C(=O)O` [Lisinopril·2H2O] (concentration: 25 µM) the value was 0.884 ± 0.075; for `O=C(CCCN1CCC(O)(c2ccc(Cl)cc2)CC1)c1ccc(F)cc1` [Haloperidol] (concentration: 25 µM), 0.609 ± 0.16.
For `CN1C(CCl)Nc2cc(Cl)c(S(N)(=O)=O)cc2S1(=O)=O` (stereo unspecified) [Methyclothiazide] (concentration: 25 µM) the value was 0.633 ± 0.17; for `Nc1nc(Cl)nc2c1ncn2[C@@H]1O[C@H](CO)[C@@H](O)[C@@H]1F` [Clofarabine] (concentration: 25 nM), 0.26 ± 0.073; for `C[C@]12C=CC(=O)C=C1CC[C@@H]1[C@@H]2C(=O)C[C@@]2(C)[C@H]1CC[C@]2(O)C(=O)CO` [Prednisone] (concentration: 25 µM), 0.689 ± 0.13.
`CN(C)CCc1c[nH]c2ccc(C[C@H]3COC(=O)N3)cc12` [Zolmitriptan] (concentration: 25 µM) gave a cell count of 0.419 ± 0.11.
In the case of `COC(=O)[C@@H]1CC2=CC(=O)CC[C@]2(C)[C@@]23O[C@@H]2C[C@@]2(C)[C@@H](CC[C@@]24CCC(=O)O4)[C@H]13` [Eplerenone] (concentration: 25 µM) it was 0.521 ± 0.06.
For `CNC[C@H](O)c1ccc(O)c(O)c1` [Epinephrine (L-(-)-Epinephrine-(+)-Bitartrate)] (concentration: 25 µM) the value was 0.855 ± 0.14; for `CC(C)c1ccc2oc3nc(N)c(C(=O)O)cc3c(=O)c2c1` [Amlexanox] (concentration: 25 µM), 0.469 ± 0.12; for `CCN(CC)CC(=O)Nc1c(C)cccc1C` [Lidocaine·HCl·H2O] (concentration: 25 µM), 1.03 ± 0.14.
For `CC(C)c1nc(N(C)S(C)(=O)=O)nc(-c2ccc(F)cc2)c1/C=C/[C@@H](O)C[C@@H](O)CC(=O)O` [Rosuvastatin Calcium] (concentration: 25 µM) the value was 0.689 ± 0.065; for `CC(=O)[C@H]1CC[C@H]2[C@@H]3CCC4=CC(=O)CC[C@]4(C)[C@H]3CC[C@]12C` [Progesterone] (concentration: 25 µM), 0.755 ± 0.052.
In turn, `Nc1cc(-c2ccncc2)c[nH]c1=O` [Amrinone] (concentration: 25 µM) returned a cell count of 0.256 ± 0.064.
On to `NC[C@H]1O[C@H](O[C@H]2[C@H](O)[C@@H](O[C@H]3O[C@H](CO)[C@@H](O)[C@H](N)[C@H]3O)[C@H](N)C[C@@H]2N)[C@H](N)C[C@@H]1O` [Tobramycin] (concentration: 25 µM), for which the cell count was 0.65 ± 0.082.
